# Results as given in PubChem BioAssay (EPA / NIEHS).
# Where “and” joins values, the source holds several entries; their conditions need not be identical. Equal entries are not always repeated. Some compounds were tested as several samples or in several runs, with calls that do not always agree. Calls of active or inactive are those of the source. Rule for the calls: active = hit-call score of the fitted dose curve at least 0.9, where 1 is the maximum; inactive = score below 0.9.
# Legend:
# [1] = read-out: Intercellular Adhesion Molecule 1 (ICAM1), ICAM1 (gene 3383); test: BSK_BF4T_ICAM1: BioMAP Diversity Plus: BF4T Assay for Intercellular Adhesion Molecule 1 (ICAM1) Biomarker Activity (AID 2284260); conditions: primary human bronchial epithelial cells with fibroblasts
# Outline: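 ICAM-1 levels measured by ELISA after 24 h chemical treatment of bronchial epithelial cell/dermal fibroblast co-cultures, read against DMSO baseline. Overt cytotoxicity checked in parallel cultures by sulforhodamine B staining.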
# [2] = read-out: Interleukin-8 (IL8), CXCL8 (gene 3576); test: BSK_MyoF_IL8: BioMAP Diversity Plus: MyoF Assay for Interleukin-8 (IL8) Biomarker Activity (AID 2284261); conditions: primary human lung fibroblasts
# Outline: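 ELISA read-out of IL-8 from primary human lung fibroblasts, 24 h post-dose; positive-direction curve fitting relative to DMSO vehicle baseline.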
# [3] = read-out: CD90, THY1 (gene 7070); test: BSK_BF4T_CD90: BioMAP Diversity Plus: BF4T Assay for CD90 Biomarker Activity (AID 2284262); conditions: primary human bronchial epithelial cells with fibroblasts
# Outline: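 CD90 levels by ELISA after 24 h treatment of human bronchial epithelial cell/dermal fibroblast cultures, analysed versus DMSO. Overt cytotoxicity checked in parallel cultures by sulforhodamine B staining.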
# [4] = read-out: Interleukin-8 (IL8), CXCL8 (gene 3576); test: BSK_BF4T_IL8: BioMAP Diversity Plus: BF4T Assay for Interleukin-8 (IL8) Biomarker Activity (AID 2284263); conditions: primary human bronchial epithelial cells with fibroblasts
# Outline: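 Human bronchial epithelial cells with dermal fibroblasts co-culture; IL-8 measured by ELISA 24 hours after dosing, fitted vs DMSO. Cytotoxicity tracked in parallel cultures by SRB total-protein staining.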
# [5] = read-out: Interleukin-1 alpha (IL1a), IL1A (gene 3552); test: BSK_BF4T_IL1a: BioMAP Diversity Plus: BF4T Assay for Interleukin-1 alpha (IL1a) Biomarker Activity (AID 2284264); conditions: primary human bronchial epithelial cells with fibroblasts
# Outline: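 ELISA read-out of IL-1α from bronchial epithelial cell/dermal fibroblast co-cultures 24 h after compound addition. Increases scored against DMSO negative control. Cytotoxicity monitored by sulforhodamine B staining of parallel cultures.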
# [6] = read-out: Decorin, DCN (gene 1634); test: BSK_MyoF_Decorin: BioMAP Diversity Plus: MyoF Assay for Decorin Biomarker Activity (AID 2284265); conditions: primary human lung fibroblasts
# Outline: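 Human lung fibroblasts in the MyoF system were exposed to compound for 24 h, after which decorin was quantified by ELISA. Activity was fitted in the positive direction relative to DMSO negative control.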
# [7] = read-out: KRT18 (gene 3875); test: BSK_BF4T_Keratin818: BioMAP Diversity Plus: BF4T Assay for Keratin 818 Biomarker Activity (AID 2284266); conditions: primary human bronchial epithelial cells with fibroblasts
# Outline: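 Keratin 8/18 levels quantified by ELISA after 24 h chemical treatment of bronchial epithelial cell/dermal fibroblast co-cultures, fitted in positive direction relative to DMSO. Parallel SRB staining tracks overt cytotoxicity.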
# [8] = BSK_MyoF_SRB: Viability Assessment in the BioMAP Diversity Plus: MyoF Assay (AID 2284267); conditions: primary human lung fibroblasts;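 note: total protein by SRB absorbance in parallel cultures as cytotoxicity measure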
# Outline: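 Lung fibroblast cultures, 24 h post-dose; fix 10% TCA, stain 0.1% SRB, read 560 nm. Signal = total protein as cytotoxicity measure; fitted relative to DMSO negative control.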
# [9] = read-out: Matrix Metallopeptidase 1 (MMP1), MMP1 (gene 4312); test: BSK_MyoF_MMP1: BioMAP Diversity Plus: MyoF Assay for Matrix Metallopeptidase 1 (MMP1) Biomarker Activity (AID 2284268); conditions: primary human lung fibroblasts
# Outline: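 ELISA readout of MMP1 in primary human lung fibroblast cultures, 24 h post-dosing. Gain of signal versus DMSO vehicle control defines activity. Parallel SRB staining (0.1% after 10% TCA fixation, 560 nm) flags overt cytotoxicity.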
# [10] = read-out: Matrix Metallopeptidase 1 (MMP1), MMP1 (gene 4312); test: BSK_BF4T_MMP1: BioMAP Diversity Plus: BF4T Assay for Matrix Metallopeptidase 1 (MMP1) Biomarker Activity (AID 2284270); conditions: primary human bronchial epithelial cells with fibroblasts
# Outline: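 MMP-1 quantified by ELISA in primary human bronchial epithelial/dermal fibroblast co-cultures, 24 hours post-dosing, with DMSO as baseline; parallel sulforhodamine B staining (560 nm) tracks overt cytotoxicity.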
# [11] = read-out: Matrix Metallopeptidase 3 (MMP3), MMP3 (gene 4314); test: BSK_BF4T_MMP3: BioMAP Diversity Plus: BF4T Assay for Matrix Metallopeptidase 3 (MMP3) Biomarker Activity (AID 2284271); conditions: primary human bronchial epithelial cells with fibroblasts
# Outline: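 MMP-3 level read by ELISA after 24 h chemical exposure of bronchial epithelial cell/dermal fibroblast co-cultures, fitted upward relative to DMSO. Parallel cultures stained with 0.1% SRB after TCA fixation gauge overt cytotoxicity.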
# [12] = read-out: Tissue plasminogen activator (tPA), PLAT (gene 5327); test: BSK_BF4T_tPA: BioMAP Diversity Plus: BF4T Assay for Tissue plasminogen activator (tPA) Biomarker Activity (AID 2284272); conditions: primary human bronchial epithelial cells with fibroblasts
# Outline: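 tPA level quantified by ELISA at 24 h post-treatment in bronchial epithelial/dermal fibroblast co-cultures, gain of signal scored against DMSO baseline. Parallel cultures stained with 0.1% SRB (560 nm) to flag overt cytotoxicity.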
# [13] = read-out: Plasminogen Activator Inhibitor-1 (PAI1), SERPINE1 (gene 5054); test: BSK_BF4T_PAI1: BioMAP Diversity Plus: BF4T Assay for Plasminogen Activator Inhibitor-1 (PAI1) Biomarker Activity (AID 2284273); conditions: primary human bronchial epithelial cells with fibroblasts
# Outline: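 PAI-1 levels quantified by ELISA 24 h post-dosing in bronchial epithelial cell plus dermal fibroblast cultures. Signal gain referenced to DMSO baseline. Sulforhodamine B total-protein staining of parallel wells checked cytotoxicity.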
# [14] = BSK_BF4T_SRB: Viability Assessment in the BioMAP Diversity Plus: BF4T Assay (AID 2284274); conditions: primary human bronchial epithelial cells with fibroblasts
# Outline: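 Cytotoxicity measured as total protein: cells fixed with 10% TCA, stained with 0.1% SRB, read at 560 nm. Bronchial epithelial/dermal fibroblast co-culture, 24 h after dosing, with positive-direction fitting relative to DMSO.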
# [15] = read-out: urokinase Plasminogen Activator (uPA), PLAU (gene 5328); test: BSK_BF4T_uPA: BioMAP Diversity Plus: BF4T Assay for urokinase Plasminogen Activator (uPA) Biomarker Activity (AID 2284275); conditions: primary human bronchial epithelial cells with fibroblasts
# Outline: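 uPA levels measured by ELISA at 24 hours in BF4T cultures (bronchial epithelial cells plus dermal fibroblasts) and compared with DMSO; cytotoxicity tracked in parallel cultures by sulforhodamine B staining.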
# [16] = read-out: Matrix Metallopeptidase 9 (MMP9), MMP9 (gene 4318); test: BSK_BF4T_MMP9: BioMAP Diversity Plus: BF4T Assay for Matrix Metallopeptidase 9 (MMP9) Biomarker Activity (AID 2284276); conditions: primary human bronchial epithelial cells with fibroblasts
# Outline: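 MMP-9 levels were measured by ELISA after 24 h exposure of bronchial epithelial cell/dermal fibroblast co-cultures, with DMSO as baseline. Parallel cultures were stained with 0.1% SRB after TCA fixation, read at 560 nm, to flag overt cytotoxicity.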
# [17] = read-out: Interferon-inducible T-cell alpha chemoattractant (ITAC), CXCL11 (gene 6373); test: BSK_BE3C_ITAC: BioMAP Diversity Plus: BE3C Assay for Interferon-inducible T-cell alpha chemoattractant (ITAC) Biomarker Activity (AID 2284279); conditions: primary human bronchial epithelial cells
# Outline: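 The assay measures I-TAC levels by ELISA in human primary bronchial epithelial cell cultures 24 hours after chemical treatment. Values reflect signal increase over the DMSO baseline.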
# [18] = read-out: Interleukin-8 (IL8), CXCL8 (gene 3576); test: BSK_BE3C_IL8: BioMAP Diversity Plus: BE3C Assay for Interleukin-8 (IL8) Biomarker Activity (AID 2284280); conditions: primary human bronchial epithelial cells
# Outline: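 Dose human bronchial epithelial cells with chemical; incubate 24 h; quantify IL-8 by ELISA; fit response upward versus DMSO controls.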
# [19] = read-out: Epidermal growth factor receptor (EGFR), EGFR (gene 1956); test: BSK_BE3C_EGFR: BioMAP Diversity Plus: BE3C Assay for Epidermal growth factor receptor (EGFR) Biomarker Activity (AID 2284281); conditions: primary human bronchial epithelial cells
# Outline: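 ELISA read-out of EGFR levels on human bronchial epithelial primary cells collected 24 h post-dosing. DMSO served as negative control and baseline for gain-of-signal fitting.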
# [20] = read-out: KRT18 (gene 3875); test: BSK_BE3C_Keratin818: BioMAP Diversity Plus: BE3C Assay for Keratin 818 Biomarker Activity (AID 2284282); conditions: primary human bronchial epithelial cells
# Outline: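 ELISA read-out of Keratin 8/18 in BE3C human bronchial epithelial cultures, 24 h post-dosing; positive-direction fit vs DMSO baseline.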
structure (smiles),measurement,setting,value
CN(CCO)S(=O)(=O)C(F)(F)C(F)(F)C(F)(F)C(F)(F)C(F)(F)C(F)(F)C(F)(F)C(F)(F)F,outcome,[1],inactive
same,outcome,[2],inactive
same,outcome,[3],inactive
same,AC50,[4],0.0245 µM (active)
same,outcome,[4],inactive
same,outcome,[5],inactive
same,outcome,[6],inactive
same,outcome,[7],inactive
same,outcome,[8],inactive
same,outcome,[9],inactive
same,outcome,[10],inactive
same,outcome,[11],inactive
same,outcome,[12],inactive
same,outcome,[13],inactive
same,outcome,[14],inactive
same,outcome,[15],inactive
same,outcome,[16],inactive
same,outcome,[17],inactive
same,outcome,[18],inactive
same,outcome,[19],inactive
same,outcome,[20],inactive
O=C1c2ccc(O)c(O)c2C(=O)c2c(O)ccc(O)c21,outcome,[2],inactive
same,outcome,[6],inactive
same,outcome,[8],inactive
same,outcome,[9],inactive
O=C(O)C(F)(F)OC(F)(F)C(F)(F)OC(F)(F)C(F)(F)OC(F)(F)C(F)(F)C(F)(F)C(F)(F)F,AC50,[1],8.19 µM (active) and 7.58 µM (active)
same,AC50,[2],46.8 µM (active) and 44.5 µM (active)
same,AC50,[3],14.6 µM (active)
same,outcome,[3],inactive
same,AC50,[4],53.7 µM (active)
same,outcome,[4],inactive
same,AC50,[5],11 µM (active) and 13.4 µM (active)
same,AC50,[6],17.3 µM (active)
same,outcome,[6],inactive
same,AC50,[7],14.6 µM (active) and 7.97 µM (active)
same,AC50,[8],13 µM (active) and 9.16 µM (active)
same,outcome,[9],inactive
same,outcome,[10],inactive
same,AC50,[11],14.4 µM (active) and 8.19 µM (active)
same,AC50,[12],8.23 µM (active) and 8.02 µM (active)
same,AC50,[13],19.1 µM (active) and 16.2 µM (active)
same,outcome,[14],inactive
same,AC50,[15],14.6 µM (active)
same,outcome,[15],inactive
same,AC50,[16],11.2 µM (active) and 8.88 µM (active)
same,AC50,[17],5.77 µM (active) and 5.71 µM (active)
same,AC50,[18],6.28 µM (active) and 6.03 µM (active)
same,outcome,[19],inactive
same,AC50,[20],3.28 µM (active) and 2.7 µM (active)
OCC(F)(F)C(F)(F)C(F)(F)C(F)(F)C(F)(F)C(F)(F)C(F)(F)C(F)(F)C(F)(F)C(F)(F)C(F)(F)F,outcome,[1],inactive
same,outcome,[2],inactive
same,outcome,[3],inactive
same,outcome,[4],inactive
same,outcome,[5],inactive
same,outcome,[6],inactive
same,outcome,[7],inactive
same,outcome,[8],inactive
same,outcome,[9],inactive
same,outcome,[10],inactive
same,outcome,[11],inactive
same,outcome,[12],inactive
same,outcome,[13],inactive
same,outcome,[14],inactive
same,outcome,[15],inactive
same,outcome,[16],inactive
same,outcome,[17],inactive
same,AC50,[18],224 nM (active)
same,outcome,[18],inactive
same,outcome,[19],inactive
same,outcome,[20],inactive
C[C@]12CC[C@@H]3c4ccc(O)cc4CC[C@H]3[C@@H]1C[C@@H](O)[C@@H]2O,outcome,[2],inactive
same,outcome,[6],inactive
same,outcome,[8],inactive
same,outcome,[9],inactive
Cc1cccc2c1ccc1ccccc12,outcome,[2],inactive
same,outcome,[6],inactive
same,outcome,[8],inactive
same,outcome,[9],inactive
CCCCCc1ccc(O)cc1,outcome,[2],inactive
same,outcome,[6],inactive
same,AC50,[8],28.7 µM (active)
same,AC50,[9],36.6 µM (active)
